Measured values as given in PubChem BioAssay AID559 (PCMD, 2006).
Hit rate of the full screen: of about 62,000 compounds, about 100 (0.2%) were called active. The sample holds actives, similar compounds and a random draw of the others, so the mix is not that of the screen. Unmarked numbers belong to inactive results. Rule as the data show it: active = inhibition above about 20%; inactive = the rest.

Each molecule was assayed against DNA-directed RNA polymerase subunit beta (Escherichia coli (strain K12)) (UniProt P0A8V2) (assay: bacterial RNA polymerase transcription inhibition – biochemical (AID 559;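 also: 0% = enzyme without compound and 100% = no enzyme blank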)). Details: E. coli RNA polymerase, fluorescence transcription assay; hits give high values;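 tested at 10 µM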.
Sequence of DNA-directed RNA polymerase subunit beta (Escherichia coli (strain K12)) (P0A8V2 whole entry, looked up): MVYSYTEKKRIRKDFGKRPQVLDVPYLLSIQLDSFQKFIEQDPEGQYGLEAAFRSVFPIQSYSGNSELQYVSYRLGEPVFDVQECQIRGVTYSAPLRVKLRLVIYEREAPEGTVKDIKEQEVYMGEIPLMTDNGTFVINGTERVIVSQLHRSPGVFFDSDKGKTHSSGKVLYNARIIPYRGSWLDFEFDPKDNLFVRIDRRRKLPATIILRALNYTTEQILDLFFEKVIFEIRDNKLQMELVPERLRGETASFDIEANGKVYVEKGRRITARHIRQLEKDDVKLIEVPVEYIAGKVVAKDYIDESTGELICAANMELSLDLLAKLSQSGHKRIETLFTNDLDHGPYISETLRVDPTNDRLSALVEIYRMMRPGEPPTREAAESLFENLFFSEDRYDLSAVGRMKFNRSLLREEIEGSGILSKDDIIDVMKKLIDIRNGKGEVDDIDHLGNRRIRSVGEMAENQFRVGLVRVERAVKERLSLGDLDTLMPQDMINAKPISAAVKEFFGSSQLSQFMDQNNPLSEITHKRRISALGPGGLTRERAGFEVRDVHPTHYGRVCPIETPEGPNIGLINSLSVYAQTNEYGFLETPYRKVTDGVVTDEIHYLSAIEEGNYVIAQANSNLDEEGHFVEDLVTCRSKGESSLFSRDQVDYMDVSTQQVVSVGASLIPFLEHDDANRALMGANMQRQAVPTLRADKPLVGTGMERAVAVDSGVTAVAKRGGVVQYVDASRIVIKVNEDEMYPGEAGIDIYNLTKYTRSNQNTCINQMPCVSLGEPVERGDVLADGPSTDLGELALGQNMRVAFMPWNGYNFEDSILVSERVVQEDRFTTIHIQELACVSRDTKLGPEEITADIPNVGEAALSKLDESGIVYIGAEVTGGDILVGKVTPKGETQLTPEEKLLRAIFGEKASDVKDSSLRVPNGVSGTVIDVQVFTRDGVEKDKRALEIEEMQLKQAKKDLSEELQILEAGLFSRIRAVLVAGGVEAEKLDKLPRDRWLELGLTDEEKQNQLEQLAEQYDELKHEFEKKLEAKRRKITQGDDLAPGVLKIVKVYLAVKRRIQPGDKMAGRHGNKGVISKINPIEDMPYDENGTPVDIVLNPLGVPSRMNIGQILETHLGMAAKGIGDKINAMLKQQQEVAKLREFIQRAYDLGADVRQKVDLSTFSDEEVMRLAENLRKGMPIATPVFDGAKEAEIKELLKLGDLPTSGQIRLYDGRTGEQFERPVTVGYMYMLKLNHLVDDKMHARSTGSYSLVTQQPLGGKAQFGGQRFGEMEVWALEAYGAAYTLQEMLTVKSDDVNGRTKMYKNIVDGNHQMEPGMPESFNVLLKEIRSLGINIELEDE
Cn1c(=O)c2c(nc(N3CCCCCC3)n2CC(=O)c2ccc(Br)cc2)n(C)c1=O gave an inhibition of 6.56%. CC(=O)Nc1cccc2c1[n+]([O-])c(C)c(C)[n+]2[O-] gave an inhibition of -3.37%. C[C@H](NC(=O)OC(C)(C)C)c1nnc(SCC(N)=O)o1 gave an inhibition of -0.35%. For Cc1ccccc1C(=O)Nc1cccc(-c2nnc(SCC(=O)O)n2C)c1, the inhibition was 12.2%. Work on CN(CC(=O)NC1CCCCC1)S(=O)(=O)c1cccc2cccnc12 yielded an inhibition of 1.4%. In the case of CCC1CCCCN1CCNC(=O)c1[nH]c(C)c(C(C)=O)c1C (stereo not drawn), the inhibition is reported as 3.39%. Molecule Cc1ccc(C2CC(c3cccc(Br)c3)n3nc(N)nc3N2)cc1 (stereo not drawn) has an inhibition of 8.67%. With COc1cccc(N2CCN(C(=O)C3CCCN(S(=O)(=O)c4cnc[nH]4)C3)CC2)c1 (stereo not drawn) the inhibition was 6.57%. COC(=O)[C@H](Cc1ccccc1)NC(=O)Nc1ccc(S(N)(=O)=O)cc1 gave an inhibition of 10.2%. COc1ccc(Cl)cc1S(=O)(=O)Nc1cccc(C(=O)O)c1 showed an inhibition of 4.26%. With CCCCOc1ccc(NC(=O)CSCC(=O)OCC)cc1 the inhibition was 20.6% (active). With CCc1cccc2c3c([nH]c12)C(CC)(CC(=O)O)OCC3 (stereo not drawn) the inhibition was 8.22%. With O=C(N1CCOCC1)N1CCOCC1 the inhibition was 0.65%. With COc1ccc(OC)c(C2N(c3ccccn3)C(=O)C3CCCN32)c1 (stereo not drawn) the inhibition was 5.57%. Molecule Cn1c(=O)n(C)c2cc(S(=O)(=O)N3CCCc4ccccc43)ccc21 has an inhibition of 0.45%. O=C1CCC(Cc2ccccc2)N1 (stereo not drawn) gave an inhibition of 6.1%. In the case of O=C(CSc1n[nH]c(-c2cccnc2)n1)Nc1ccnc2ccccc12, the inhibition is reported as 11.1%. CCN(CC)c1ccc(C(=O)OCC(=O)c2ccco2)cc1 gave an inhibition of 4.69%. In the case of CCOc1ccccc1Nc1nnc(SCc2ccc(C(=O)OC)o2)s1, the inhibition is reported as 3.87%. Work on CC(c1ccccc1)n1c(NCCCn2ccnc2)nc2c1c(=O)[nH]c(=O)n2C (stereo not drawn) yielded an inhibition of 6.37%. CC(=O)c1cccc(NC(=O)N2CCCC2C(=O)NCCC(C)C)c1 (stereo not drawn) showed an inhibition of 6.83%. Work on CCCCOC(=O)NCN1C(=O)C2C3C=CC(C3)C2C1=O (stereo not drawn) yielded an inhibition of 0.68%. For CN1CCN(CCCNC(=O)c2cc3c(=O)oc4ccccc4c3s2)CC1, the inhibition was 7.32%. With CCc1c(C)c2c(C)[nH]nc2oc1=O the inhibition was 6.94%. With C=CCOC(=O)C1=C(C)OC(N)=C(C#N)C1c1ccc(F)cc1 (stereo not drawn) the inhibition was 0.25%. Molecule Cc1ccc(O)c(NC(=O)COc2cc(C)ccc2C)c1 has an inhibition of 4.28%. COC(=O)CCSc1nccn1Cc1ccccc1 gave an inhibition of 2.17%. For O=C(Nc1nc2cc3c(cc2s1)OCCO3)c1cccc(S(=O)(=O)N2CCOCC2)c1, the inhibition was -1.12%. COc1ccc(Br)cc1/C=N/n1c(C)nnc1C was tested, and the inhibition was 11.2%. CCCOc1ccccc1-c1nc(SCCC(=O)O)n[nH]1 gave an inhibition of 4.03%. CC(C)c1nc(-c2ccccn2)no1 gave an inhibition of 4.3%. CC1CCCN(c2ccc(C(=O)NCCc3ccccc3)cn2)C1 (stereo not drawn) gave an inhibition of 9.14%. CC(C)C(c1nnnn1Cc1ccccc1)N1CCC(C(N)=O)CC1 (stereo not drawn) was tested, and the inhibition was 9.07%. With Cc1ccsc1C(=O)OCC(=O)c1cc2ccccc2o1 the inhibition was 8.68%. Cc1csc(NC(=O)CN2CCCCCC2)n1 was tested, and the inhibition was 10.6%. O=C(Cn1nc(C(F)(F)F)c2c1CCC2)NCc1ccc(F)cc1 gave an inhibition of -0.7%. Work on CC(=O)OCc1cc2cc(C)ccc2[nH]c1=O yielded an inhibition of 8.56%. CCOC(=O)c1ccc(-c2ccc(C(=O)Nc3cccnc3)o2)cc1 was tested, and the inhibition was 14.4%. In the case of CCNC(=O)N1CCNC(=O)C1CC(=O)Nc1ccc(C(=O)OCC)cc1 (stereo not drawn), the inhibition is reported as 24.6% (active). Work on Cc1ccccc1CN1CCN(CC(=O)NCc2ccccn2)C1=O yielded an inhibition of -3.92%. With CCCCCCn1c(SCC(=O)c2ccccc2)nc2c1c(=O)[nH]c(=O)n2C the inhibition was -4.3%. For CCOC(=O)NC(C(F)(F)F)(C(F)(F)F)P(=O)(c1ccccc1)c1ccccc1, the inhibition was 12.5%. Cc1noc(NS(=O)(=O)c2ccc(NC(=O)C34CCC(CC3)C4)cc2)c1C showed an inhibition of 3.43%. For Cc1nc2c(-c3ccccc3)c(C)[nH]n2c(=O)c1Cl, the inhibition was 0.3%. Molecule O=C(Nc1ccon1)c1sc2ccccc2c1Cl has an inhibition of -7.58%. Molecule CCc1c(C)sc(NC(=O)c2ccc(Br)o2)c1C(=O)OC has an inhibition of 3.85%. CCOc1ccc(NC(=O)CC2NCCNC2=O)cc1 (stereo not drawn) showed an inhibition of 10.3%. In the case of CCn1c(CSc2ncccn2)nnc1SCC(=O)N1c2ccccc2CC1C (stereo not drawn), the inhibition is reported as 4.54%. For CCOC(=O)C1C(=O)C=C(c2ccc(OC)cc2)CC1c1ccco1 (stereo not drawn), the inhibition was 0.68%. Work on COc1ccc(-c2nc(CS(=O)CC(=O)NCc3cccnc3)c(C)o2)cc1OC (stereo not drawn) yielded an inhibition of -0.41%. O=C(c1ccc2c(c1)N(Cc1ccc(F)cc1)C(=O)CS2)N1CCOCC1 was tested, and the inhibition was -0.9%. Work on CN1CCc2c(sc3c2c(NCc2ccco2)nc2nnnn23)C1 yielded an inhibition of -5.9%. NC(=O)C1CCN(C(=O)c2ccc(C(F)(F)F)cc2)CC1 gave an inhibition of 2.29%. With Cc1ccc(NC(=O)CN(C)S(=O)(=O)c2cnc[nH]2)cc1C the inhibition was 6.13%. CCNc1nc(N)nc(Oc2ccc(OCC)nn2)n1 showed an inhibition of 16.5%. With Cc1ccc(CC2CC(=O)N(c3ccc4c(c3)OCCO4)C2=O)cc1 (stereo not drawn) the inhibition was 7.6%. In the case of Cc1ccc(S(=O)(=O)N2C3C=CC(C3)C2C(=O)O)cc1 (stereo not drawn), the inhibition is reported as 8.4%. CC(=O)OCc1cc(=O)n(C)c(=O)n1C showed an inhibition of -0.42%. For C=CCNC(=O)C1CC=CCC1C(=O)O (stereo not drawn), the inhibition was -0.09%. In the case of CCN1C(=O)/C(=C2/Sc3ccccc3N2CCCS(=O)(=O)O)SC1=S, the inhibition is reported as 14%. In the case of Cc1cc(C)c(C(=O)CN2C(=O)CCC2=O)cc1C, the inhibition is reported as 1.27%. For CC(C)(C)c1ccc(C(=O)CSc2ncn[nH]2)cc1, the inhibition was 5.03%. In the case of O=C(CSc1ncccn1)NCCc1ccccc1, the inhibition is reported as 1.73%. With NC(CSC12CC3CC(CC(C3)C1)C2)C(=O)O (stereo not drawn) the inhibition was 4.34%. CCOc1ccc(C(C)C)cc1S(=O)(=O)n1nc(C)cc1C showed an inhibition of 5.62%. For Cc1nc(NC(CC(C)C)C(=O)O)c2nc(C)oc2n1 (stereo not drawn), the inhibition was -1.28%. Work on c1ccc(CCc2nc(-c3ccncc3)no2)cc1 yielded an inhibition of 8.17%. Work on Nc1nnnn1/N=C/c1cccs1 yielded an inhibition of 0.8%. Molecule O=C(COC(=O)c1ccccc1C(=O)c1ccccc1)c1ccco1 has an inhibition of 4.61%. COc1ccc(N2CCN(C(=O)CSc3ncnc4c3cnn4-c3ccc(OC)cc3)CC2)cc1 showed an inhibition of 3.59%. In the case of CN1C(=O)c2ccc(NC(=O)c3c(F)c(F)c(F)c(F)c3F)cc2C1=O, the inhibition is reported as 11.6%. Molecule O=C(Nc1cccc(Cl)c1)OCc1ccccn1 has an inhibition of 5.59%. In the case of CCOCCCNS(=O)(=O)Cc1ccccc1, the inhibition is reported as 8.39%. Cc1cc2c(=O)n(C)c(SCC(=O)c3cc4ccccc4o3)nc2s1 was tested, and the inhibition was 20.9% (active). With CCCN1C(=O)C(NC(C)=O)c2cc(OC)ccc21 (stereo not drawn) the inhibition was 8.13%. Work on Cc1ccc(C)c2[nH]c(=O)c(CCNC(=O)CC(C)C)cc12 yielded an inhibition of 6.91%. With CC(C(=O)N1CCOCC1)N1c2cccc3cccc(c23)S1(=O)=O (stereo not drawn) the inhibition was 8.72%. For CCOc1ccc(NC(=O)CCC(=O)n2nc(C)cc2C)cc1, the inhibition was 7.47%. O=C(O)C1OC(C(=O)O)C2C1C(F)(F)C2(F)F (stereo not drawn) was tested, and the inhibition was 3.61%. Molecule CCS(=O)(=O)n1nc(-c2ccc(OC)cc2)nc1SC has an inhibition of 5.44%. Molecule Cc1noc(C)c1S(=O)(=O)Nc1ccc(C(=O)O)cc1 has an inhibition of -2.73%. In the case of C=CCn1c(COc2cccc3cccnc23)nnc1SCC(=O)OC, the inhibition is reported as 2.75%. Cc1ccc(-c2ccc(=O)n(CC(=O)NCCCN3CCCCC3)n2)cc1 gave an inhibition of 5.27%. CCC12CN3CC(CC)(CN(C1)C31C(=O)N(C)c3ccc(C)cc31)C2=O (stereo not drawn) was tested, and the inhibition was 9.74%. COCCNC(=O)CN1C(=O)CSc2ncccc21 gave an inhibition of 2.28%. Cc1ccc2c(c1)sc1ncc(NC(=O)c3ccccc3)c(=O)n12 gave an inhibition of -11.4%. CCOc1ccc(Cn2c(SCCCCC#N)nc3c2c(=O)n(C)c(=O)n3C)cc1OCC was tested, and the inhibition was 1.66%. For Cc1nnc(SCC(=O)N2CCc3ccccc32)n1-c1ccccc1, the inhibition was 5.59%. Work on Cc1ccc(Cn2c(NC(=O)c3ccco3)nc3ccccc32)cc1 yielded an inhibition of 3.14%. O=C(CN1C(=O)C2C3C=CC(C3)C2C1=O)NCC1COc2ccccc2O1 (stereo not drawn) gave an inhibition of -8.67%. COc1ccccc1C(=O)N1CCNC(=O)C1CC(=O)Nc1ccc(Cl)cc1 (stereo not drawn) gave an inhibition of 7.25%. COC(=O)c1c(NC(=O)CCN2CCOCC2)sc2c1CCCC2 showed an inhibition of 7.91%. Work on CCCS(=O)(=O)Nc1c(C(=O)O)[nH]c2ccccc12 yielded an inhibition of 8.57%. Cc1ccc(NC(=O)c2cc(-c3ccc(C)o3)nc3ccccc23)nc1 was tested, and the inhibition was 2.57%. Cc1cccc(N2C(=O)SC(N(CC(=O)O)c3cccc(C)c3)C2=O)c1 (stereo not drawn) was tested, and the inhibition was 6.1%. In the case of CCCNS(=O)(=O)c1ccc2c(c1)CCCN2C(C)=O, the inhibition is reported as 5.31%. Nc1nonc1-c1nc2ccccc2n1Cc1ccc(F)cc1 gave an inhibition of 1.54%. In the case of O=C(NCc1ccccc1)C1C(=O)N(Cc2ccccc2)C(=O)C1C1(O)CCCC1 (stereo not drawn), the inhibition is reported as -8.01%.
